Sampled rows, rich in hits. Any-hit rate of the full collection: about 7.8%.
Vaccinia Venus: vaccinia inhibition (Venus reporter); Vaccinia virus Venus reporter expression, fluorescence; Potency, µM (highest dose often 36.5 µM), hits mostly inhibitors; actives 0.46% (n = 330,000); calls by dose curve; tested in A549 cells; note: nearly all actives have a fitted effect of over 30% in size
VACV mCherry inh: inhibitors of vaccinia virus infection (mCherry reporter signal); Vaccinia virus mCherry reporter infection, fluorescence; Potency, µM (doses to about 36.5 µM), actives largely listed as inhibitors; actives 0.63% (n = 310,000); AID 720579; calls by dose curve; tested in A549 cells; note: nearly all actives have a fitted effect of over 35% in size
HCMV antiviral: inhibitors of human cytomegalovirus. HFF cells, HCMV-luciferase reporter, 72 h; stronger effect = lower value. activity change, negative = inhibition, % at 57.5 µM. actives 4.5% (n = 410,000). AID 1259415; in the data active = activity change below about -60%; inconclusive = no clear call, values can overlap the other calls; inactive = above about -39%
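Luciferase read-out from HCMV-luciferase-infected HFFs (MOI 1 PFU/cell) 72 h post infection at 37C; compounds added after 16 h cell attachment; activity normalized between buffer-only basal and Salinomycin (10uM) inhibitor controls.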
HCV inh: inhibitors of hepatitis C virus infection; Huh7.5.1 HCVcc-Cre infection, luciferase reporter, 44 h; actives 3.4% (n = 340,000); AID 651820; Potency, µM (doses to about 41.8 µM), most hits filed as inhibitors; active = well fitted inhibition curve with a large enough effect; inconclusive = small, poorly fitted or top-dose-only effect, or another doubt; inactive = no such curve, though single readings can be large or run the other way
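Infectious HCVcc-Cre (~0.5 moi) was added to cells just after compound, with cells seeded 4 h earlier at 1,000 per well. Luciferase activity after 44 h culture reported infection; substrate was incubated 15 min at room temperature before reading.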
MARV entry inh: Marburg virus entry inhibition. Potency, µM (top dose mostly 37.8 µM), usual class: inhibitors. actives 1.8% (n = 300,000). AID 540276. Marburg virus pseudotyped entry inhibition, cell reporter; calls by dose curve; tested in HEK293 cells
LASV entry inh: Lassa virus entry inhibition | Potency, µM (titrated, usually from 37.9 µM), hits mostly inhibitors | Lassa virus pseudotype entry inhibition, cell reporter | actives 1.2% (n = 300,000); calls by dose curve; tested in HEK293 cells; note: nearly all actives have a fitted effect of over 50% in size
Hits are given with their value; n = inactive; u = inconclusive; x = no result shown; + = active, no number; [ ] = remark or other dose.

SMILES	Vaccinia Venus	VACV mCherry inh	HCMV antiviral	HCV inh	MARV entry inh	LASV entry inh
CN(C)CCNC(=O)c1csc(Nc2cccc3ccccc23)n1	n	u	u	n	10µM	u
COc1ccc(CCNC(=O)c2cc(-c3ccc(Cl)cc3)on2)cc1OC	n	n	n	x	n	u
Cc1c(C(=O)NCc2ccc(Cl)cc2)sc2nc3n(c(=O)c12)CCCCC3	n	n	n	x	x	n
O=C(CSc1nccn1Cc1ccc2c(c1)OCO2)Nc1ccccc1F	n	n	u	x	x	n
O=C1NC(=O)C(=Cc2ccccc2[N+](=O)[O-])C(=O)N1	n	n	n	n	n	n
Cc1ccc(NC(=O)c2cc3ccccc3o2)nc1	n	n	n	n[8.37 µM]	u	5µM
COCCN1CCN(c2c(C)c(C)nc3cc(-c4cccc(OC)c4)nn23)CC1	n	n	n	u	n	u
O=C(Nc1ccc(F)cc1)Nc1ccccc1N1CCCCC1	x	x	-71	11µM	x	x
COc1ccc(CCN(C)C(=O)c2cc(S(=O)(=O)NCc3ccccc3)ccc2C)cc1OC	n	n	u	8.91µM	u	n
COc1cc2c(cc1OC)C(COc1ccc3c(C)cc(=O)oc3c1)N(C(=O)c1cccc(OC)c1OC)CC2 (stereo not drawn)	n	n	n	x	n	2.82µM
O=C(Cn1c(=O)n(Cc2ccco2)c(=O)c2sc3ccccc3c21)Nc1ccccc1C(F)(F)F	n	u	n	x	n	n
O=C(c1ccccc1)c1ccc(OCC(O)CNC2CCCc3ccccc32)cc1 (stereo not drawn)	n	n	n	u	u	n
CCOCC(=O)Nc1nc2ccc(C)cc2s1	n	x	n	n	n	11µM
Cc1nn(-c2ccccc2)c(Cl)c1C1C(C#N)=C(N)Oc2c1c(C)nn2-c1ccccc1 (stereo not drawn)	n	x	x	n	n	n
Cc1ccc(C(=O)Nc2nnc(S(=O)(=O)N(C)Cc3ccc(F)cc3)s2)cc1	n	n	+	x	x	n
Cc1ccc(NC(=S)NCCN(C2CCCCC2)C2CCCC2)cc1C	n	u	n	u	9.2µM	u
COC(=O)N/N=C/c1c(C)c(C(=O)c2ccc(F)cc2)n2ccccc12	n	n	n	u	u	u
COc1cccc(-c2cc(N3CCN(C(=O)c4ccoc4)CC3)n3nc(-c4cccc(Cl)c4)cc3n2)c1	u	n	-94	x	x	x
COC(=O)CC=C1c2ccc(OC)cc2[C@@H](OC)[C@@H]1C	x	x	x	x	n	u
CCC(CC)NC(=O)c1ccccc1Oc1ccccc1	n	x	n	n	n	n
Cc1cc(NC(=O)CSc2nc(=O)cc(N)n2-c2ccc(Cl)cc2)no1	n	n	-64.5	n	n	n
COc1ccc(Nc2nc(-c3cccc([N+](=O)[O-])c3)nc3ccccc23)cc1	u	u	n	u	15µM	u
C/C(=N\Nc1ccc(Cl)c(C(=O)O)c1)c1ccccn1	n	n	n	n	x	x
CCN1CCN(CCOc2ccccc2-c2ccccc2)CC1	x	x	n	n	x	x
CC1=Nc2cc(C(=O)O)ccc2Sc2ccc(C)cc21	n	n	n	n	n	n
SMILES	Vaccinia Venus	VACV mCherry inh	HCMV antiviral	HCV inh	MARV entry inh	LASV entry inh
CCN(CC)CCCNC(=O)c1ccc2c(Cl)c3c(nc2c1)CCCC3	n	n	-88	u	u	u
COc1cccc(NC(=O)c2sc3nc(C)c(C(=O)Nc4ccc(Cl)cc4)c(-c4ccc(Br)cc4)c3c2N)c1	n[7.34 µM]	n[7.34 µM]	n	x	u	u
COc1ccc(N2CCN(c3nc(-c4cccs4)nc4ccccc34)CC2)cc1	n	n	u	11µM	u	n
CCCCNc1nc2c(c(=O)n(Cc3ccc(Cl)cc3)c(=O)n2C)n1C	n	n	n	x	u	n
O=C(NCc1ccc(C(F)(F)F)cc1)O[C@H]1CC[C@@]23CCCN2C(=O)CCC[C@H]3[C@H]1Cc1ccccc1	x	x	n	x	x	x
CCOc1ccc(CNC(=O)c2ccc3c(c2)N(Cc2ccccc2)CCS3)cc1	n	n	n	x	u	x
Cc1ccc(CCNC(=O)c2ccc(CNS(=O)(=O)c3ccccc3)cc2)cc1	n	n	n	x	n	u
Cc1ccc(C(=O)Oc2csc(=S)n2C(=O)c2ccc(C)cc2)cc1	n	n	-62	n	n	n
OC1CCCN(Cc2cn(Cc3ccccc3)nc2-c2cc3ccccc3o2)C1 (stereo not drawn)	n	n	n	u	26µM	n
COc1ccc(-c2cn(-c3ccc(C)c(C)c3)c(=S)[nH]2)cc1OC	n	n	u	u	n	n
CCNC(=O)OC1CNC(C#Cc2cc3ncnc(Nc4ccc(OCc5cccc(F)c5)c(Cl)c4)c3s2)C1 (stereo not drawn)	x	x	x	x	x	7.9µM
CC1CCCCN1c1nc(-c2ccncc2)nc2ccccc12 (stereo not drawn)	n	n	n	10µM	u	n

High-throughput results from PubChem.
